Experimental data reported in PubChem BioAssay.
A number with no mark means an inactive call.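 The calls were made as follows: active = RAM network inhibition above 8.4% in each of two replicates, 3 SD over the compound average; inconclusive = above 8.4% inhibition in only one replicate; inactive = 8.4% inhibition or less in each replicate.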

Assay: RAM signaling pathway blockade in yeast – S. cerevisiae, Pdr1DBD-CYC8 efflux-inhibited sensitized strain, primary screen (AID 1298);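 also: 0% = DMSO untreated cells without growth and 100% = 10 µM 1-NA-PP1 full growth; higher means more yeast growth rescued from 5-FOA killing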
Details: S. cerevisiae cbk1-as DSE1-URA3 strain, 5-FOA growth OD615, 2 d; at 50 µM; active compounds read high

**Q.** With `O=C(CSc1ccccn1)c1ccc(F)cc1` as the molecule, how does the RAM network inhibition read?
**A.** The RAM network inhibition was 1.72%.

**Q.** With `O=C(CCn1c(=O)oc2ccccc21)NCc1ccc2c(c1)OCO2` as the molecule, how does the RAM network inhibition read?
**A.** The RAM network inhibition was 6.04%.

**Q.** With `COc1ccc(-n2c(=O)c3ccccc3n(CC(=O)NC3CCCC3)c2=O)c(OC)c1` as the molecule, how does the RAM network inhibition read?
**A.** The RAM network inhibition was 3.21%.

**Q.** For `O=C(Nc1ccc(F)cc1)C1CCCN(S(=O)(=O)c2cccc3cccnc23)C1` (configuration not stated), which RAM network inhibition is on record?
**A.** Its RAM network inhibition is 7.62%.

**Q.** For `COc1ccc(CCNC(=O)CCn2c(=O)oc3ccccc32)cc1OC`, which RAM network inhibition is on record?
**A.** The RAM network inhibition was 1.61%.

**Q.** Which RAM network inhibition does the source give for `O=C(CCS(=O)(=O)c1cccc2nonc12)NCCc1ccccc1Cl` here?
**A.** Its RAM network inhibition is 4.14%.

**Q.** With `Cc1ccc(S(=O)(=O)N(CC(=O)N2CCCC2)C2CCCCC2)cc1` as the molecule, how does the RAM network inhibition read?
**A.** The RAM network inhibition was 2.21%.

**Q.** With `Cc1ccc(N2C(=O)C(Cl)=C(NCCO)C2=O)c(C)c1` as the molecule, how does the RAM network inhibition read?
**A.** The RAM network inhibition was 8.82%.

**Q.** Which RAM network inhibition does the source give for `Cc1cccn2cc(-c3ccc(F)cc3)nc12` here?
**A.** The RAM network inhibition was -1.54%.

**Q.** With `CSc1nc2ccc(NS(=O)(=O)c3ccc4c(c3)OCCO4)cc2s1` as the molecule, how does the RAM network inhibition read?
**A.** The RAM network inhibition was 5.46%.

**Q.** With `Cc1cc(Nc2ccc3c(c2)OCCO3)n2nc(C)nc2n1` as the molecule, how does the RAM network inhibition read?
**A.** The RAM network inhibition was 1.45%.

**Q.** Which RAM network inhibition does the source give for `O=C(COc1ccc(S(=O)(=O)NC2CCCCC2)cc1)Nc1ccc2c(c1)OCCO2` here?
**A.** Its RAM network inhibition is 5.01%.

**Q.** For `COc1ccc(OC)c2c1sc(=NC(=O)CN1C(=O)CCC1=O)n2C`, which RAM network inhibition is on record?
**A.** Its RAM network inhibition is 2.41%.

**Q.** For `Cc1occc1C(=O)Nc1nnc(-c2ccncc2)s1`, which RAM network inhibition is on record?
**A.** The RAM network inhibition was -1.3%.

**Q.** With `Cc1nnc(SCC(=O)Nc2ccc3c(c2)OCO3)o1` as the molecule, how does the RAM network inhibition read?
**A.** The RAM network inhibition was 4.08%.

**Q.** Which RAM network inhibition does the source give for `O=C(CSC1=NS(=O)(=O)c2ccccc21)Nc1ccccc1` here?
**A.** The RAM network inhibition was -0.47%.

**Q.** For `CCOC(=O)Cc1csc(NC(=O)COc2ccc(N(C)S(=O)(=O)c3cccs3)cc2)n1`, which RAM network inhibition is on record?
**A.** Its RAM network inhibition is 1.7%.
